From PubChem BioAssay
A selection: hits, their analogues and other compounds. The true share with any hit is near 21%.
NS1 function inh – blocks influenza NS1 protein function; AID 2326; Potency, µM (doses to about 46.1 µM); 270,000 compounds, 0.4% hits; calls by dose curve; note: actives are rising curves; nearly all actives have a fitted effect of over 50% in size
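In this qHTS, NS1 from influenza A is expressed in budding yeast, where it slows growth. Cells are switched from glucose to 2% galactose medium (pH 6.0, -URA), treated with compound, and growth recovery is read at OD600.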
FBPA Giardia inh – inhibitors of Giardia lamblia fructose-1,6-bisphosphate aldolase; purified Giardia FBPA; Potency, µM (doses to about 59.6 µM), usual class: inhibitors; 290,000 compounds, 0.71% hits; note: nearly all actives have a fitted effect of over 55% in size
Target sequence (A8B2U2 whole entry, looked up): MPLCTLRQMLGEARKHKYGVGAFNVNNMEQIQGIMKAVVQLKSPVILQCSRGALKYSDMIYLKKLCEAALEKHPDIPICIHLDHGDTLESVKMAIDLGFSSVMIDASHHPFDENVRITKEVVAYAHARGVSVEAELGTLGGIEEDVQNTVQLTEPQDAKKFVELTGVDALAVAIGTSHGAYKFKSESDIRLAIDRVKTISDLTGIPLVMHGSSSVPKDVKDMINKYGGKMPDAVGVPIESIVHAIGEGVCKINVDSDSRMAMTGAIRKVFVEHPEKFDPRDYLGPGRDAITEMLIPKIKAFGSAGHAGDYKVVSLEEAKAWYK
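40 nM FBPA preincubated 10 min at RT with compound (up to 57.5 uM final), then substrate plus GAPDH/TPI/NAD/arsenate coupling and diaphorase/resazurin added. Fluorescence read after 20 min at RT, 525/598 nm.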
Shiga toxin inh – blocks Shiga toxin action in Vero cells; inhibition, % at 38.7 µM; Vero cells, Shiga toxin protein synthesis inhibition reporter; 290,000 compounds, 9.2% hits; in the data active = inhibition mostly above about 28%, no sharp cut-off; inactive = mostly below about 43%
CHX counter – counter-screen hit for Shiga toxin inhibitors, cycloheximide; max response, %; 300,000 compounds, 12% hits; cell reporter, cycloheximide protein synthesis inhibition counterscreen; in the data active = max response mostly above about 13%, no sharp cut-off; inactive = mostly below about 14%; note: read at 38.3 µM for the half of the compounds with a filed dose
Pf growth 48h – P. falciparum growth inhibition at 48 hours (one generation); Potency, µM (top dose mostly 28.7 µM), most hits filed as inhibitors; AID 504832; 310,000 compounds, 5.9% hits; P. falciparum luciferase growth in erythrocytes, 48 h
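Erythrocytes infected with P. falciparum carrying an integrated firefly luciferase reporter (2% hematocrit, 0.1% parasitemia final) were exposed to compounds in RPMI 1640 with 0.5% Albumax at 37 C, 5% CO2. Growth inhibition was scored as reduced luminescence.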
Pf growth 96h – inhibits malaria parasite growth, 96 h; P. falciparum luciferase reporter growth, 96 h; Potency, µM (doses to about 28.7 µM), usual class: inhibitors; 320,000 compounds, 6.9% hits
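Delayed-death screen, second-generation endpoint: infected erythrocytes, 2% hematocrit, 0.05% parasitemia final; 96 hours at 37 C, 5% CO2; luciferase detection reagent; luminescence decrease equals reduced growth.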
Hits are given with their value; 0 = inactive; ? = inconclusive; - = no result shown; [ ] = remark or other dose. Unless noted, calls come from the whole dose curve; as a rule, active = well fitted curve in the direction sought with a large enough effect; inconclusive = small, poorly fitted or top-dose-only effect, or another doubt; inactive = no such curve, though single readings can be large; an effect the other way counts as inactive or inconclusive.

SMILES	NS1 function inh	FBPA Giardia inh	Shiga toxin inh	CHX counter	Pf growth 48h	Pf growth 96h
CC(C)c1ccc(NC(=S)NN2CCOCC2)cc1	0	0	48	23	0	?
O=C(CSc1nc2c(sc3ccccc32)c(=O)n1Cc1ccco1)NCC1CCCO1 (centres undefined)	0	0	0	0	8.3µM	9.3µM
O=C(NNC(=S)NC(=O)c1ccccc1)c1cccnc1	0	?	0	0	?	?
Cc1nc2cc(-c3sccc3-n3cccc3)nn2c(C)c1C	0	0	59.6	33.5	0	0
COC(=O)CCC[N+](C)(C)C	-	-	-	-	?	11µM
Nn1c(SCc2ccc(F)cc2)nnc1-c1ccccn1	0	0	68	34	0	0
CN(C)S(=O)(=O)c1cccc(-c2nn(-c3ccccc3)cc2/C=C(/C#N)C(=O)NCc2ccco2)c1	0	0	0	0	0	?
O=C(Nc1ccccc1F)Nc1ccccc1N1CCCCC1	0	0	0	10.0	?	?
COc1ccc(-c2nc(CN3CCN(C(=O)c4ccco4)CC3)c(C)o2)c(OC)c1C	0	0	0	0	7.38µM	0
Cc1ccc(OCc2cc(C(=O)N3CCc4sccc4C3)no2)cc1C	0	-	0	0	0	?
Cc1ccc(NCc2nc3ccccc3n2C)c(C)c1	0	0	45.5	23.0	0	0
COc1ccc(N2CCN(C(=O)c3ccc(C)c(NC(=O)C4=C(C)OCCS4)c3)CC2)cc1	0	-	0	0	?	?
COc1ccc(/C=C2\C(=O)NC(=S)N2C(=O)c2ccc(F)cc2)cc1	0	0	0	0	0	0
O=C(NCCc1ccc(C(F)(F)F)cc1)c1ccc(Cl)nc1	0	0	0	0	?	0
COC(=O)C1=C(C)NC(C)=C(C(=O)OC)C1c1ccc(-c2cccc([N+](=O)[O-])c2)o1	0	0	0	0	?	?
c1ccc(-n2ncc3c2ncn2cnnc32)cc1	0	0	0	0	0	0
C#CCOC(=O)[C@H](N)CC(N)=O	0	-	-	-	-	-
Cc1ccc(S(=O)(=O)NC(C)(C)CN2CCCCC2)cc1	0	0	0	0	0	0
CCc1ccc(CNC(=O)c2ccc(NC(=O)C3=CSCCO3)cc2)cc1	0	-	21.1	32.9	0	?
O=C(CS(=O)(=O)c1c[nH]c2ccccc12)Nc1ccc2c(c1)OCCO2	0	?	45	38	0	0
CN1C(=O)c2ccccc2N(C)C1c1ccc(F)cc1 (centres undefined)	0	0	0	0	?	0
O=C(NCc1cc([N+](=O)[O-])ccc1O)c1cc(-c2ccncc2)nc2ccccc12	0	-	0	0	0	?
Fc1ccccc1Nc1nc2ccccc2o1	0	0	97.5	45.0	0	0
O=Cc1cn(CCCOc2ccccc2)c2ccccc12	0	0	51	55	0	0
CCOC(=O)C1(CCOC)CCN(Cc2nc(C(C)C)cs2)CC1	0	0	68	30	0	0
Cc1nc(NC(=O)c2cccc(-c3cc4ccccc4oc3=O)c2)ccc1Br	0	0	0	0	0	0
Cc1ccc(N2CCN(/N=C/C=C/c3ccccc3)CC2)cc1	0	0	0	0	0	0
Cc1ccc2nc(CSc3nc(C)ccc3C#N)[nH]c2c1	0	0	0	17	-	0
Cn1c(SCc2ccccc2)nnc1-c1ccc(O)cc1	0	0	66	31	0	0
